Compound activity as filed in PubChem.
Most compounds without a hit are left out; they make up all but 1.3% or so of the library.
E coli Lon inh: inhibitors of E. coli Lon protease | P0A9M0 | purified E. coli Lon protease, fluorescence polarization | inhibition, % at 7.94 µM | actives 0.42% (n = 360,000) | AID 602123; in the data active = inhibition above about 13%, passing the limit was not always enough
RTF Ca sens inh: cardiac RTF calcium desensitization | actives 0.12% (n = 340,000) | inhibition, % at 7.15 µM | AID 493244 | IANBD-labeled cardiac RTF, Ca2+ fluorescence;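 active = inhibition above the mean inhibition of all tested compounds plus 3 SD, cut at about 17% in these data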;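 also: assay run at fixed EC70 calcium of 1.6 mM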
RTF Ca sens act: cardiac RTF calcium sensitization; IANBD-labeled TnC RTF fluorescence at EC20 calcium; 0% EC20 calcium, 100% full calcium; actives 0.24% (n = 340,000); activation, % at 7.2 µM;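 active = activation above the mean over all tested compounds plus 3 SD, cut at about 30% in these data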;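 also: rise in fluorescence read as greater calcium sensitivity of cardiac thin filaments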
LANA-H2B inh: blocks KSHV LANA binding to histone H2A/H2B. Q9QR71. inhibition, % (test concentration not listed). cell-free LANA-H2A/H2B peptide, fluorescence polarization. AID 2629. actives 0.6% (n = 320,000); in the data active = inhibition mostly above about 10%, no sharp cut-off; inactive = mostly below about 6.7%
Keap1 Nrf2 FP: inhibitors of human Keap1-Nrf2 protein-protein interaction; actives 0.15% (n = 340,000); inhibition, % at 9.4 µM; Keap1 Kelch-Nrf2 peptide fluorescence polarization, 1536-well; Q14145; AID 504523; in the data active = inhibition above about 12%;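 also: human Keap1 Kelch domain with fluorescein labeled Nrf2 9mer peptide probe; higher means more block of Keap1 binding to Nrf2 peptide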
LANA DNA inh: blocks KSHV LANA C-terminal domain binding to DNA | MBP-C-LANA/FAM-LBS DNA binding, fluorescence polarization | inhibition, % at 9 µM | actives 0.078% (n = 340,000);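 active = highest replicate inhibition at or above 60% at 9 µM, even if other replicates fall short; inactive = all replicates below 60% inhibition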
Keap1 Kelch bind: binders of human Keap1 Kelch domain. Keap1 Kelch thermal shift, delta Tm; stronger effect = higher value. shares compounds with Keap1 Nrf2 FP. max delta Tm, degrees C. actives 8% (n = 400). AID 651823; in the data active = max delta Tm above about 0.48 degrees C
Dye-only ctr: counter-screen for Keap1 thermal shift hits: dye-only artifacts; delta Tm, degrees C (test concentration not listed); shares compounds with Keap1 Nrf2 FP; 140 tested, under 10 active; Sypro Orange dye-only thermal melt, no protein, delta Tm; top dose 26 µM;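 active = at highest dose tested, delta Tm positive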
eLon confirm: E. coli Lon inhibition confirmation | shares compounds with E coli Lon inh | purified E. coli Lon, fluorescence polarization | inhibition, % at 7.94 µM | actives 31% (n = 1,400); in the data active = inhibition above about 16%
Hits are given with their value; – = inactive; · = not tested or not shown; + = active, no number.

SMILES | E coli Lon inh | RTF Ca sens inh | RTF Ca sens act | LANA-H2B inh | Keap1 Nrf2 FP | LANA DNA inh | Keap1 Kelch bind | eLon confirm | others
O=C(CN1CCCCC1)Nc1ccc(S(=O)(=O)N2CCCCCC2)cc1 | – | – | – | – | – | – | · | ·
CCCCC1OC2(C)OC(=N)C1(C#N)C(C#N)(C#N)C2c1ccccc1 (stereo unspecified) | 28.9 | – | – | – | 30.0 | – | – | –
O=C(Nc1ccnn1C1CCN(Cc2ccc(CO)o2)CC1)c1ccc2c(c1)OCO2 | – | – | – | – | – | – | · | ·
CC1OC2(C)OC(=N)C1(C#N)C(C#N)(C#N)C2c1ccccc1 (stereo unspecified) | 15.4 | – | – | – | 22.9 | – | – | – | Dye-only ctr=–
COc1ccc(NC(=O)c2cccc(-c3ccc(O)cc3)c2)cn1 | 74 | – | – | – | 13 | – | – | 35
C=CCNC(=S)NN=C1CCCCCCC1 | – | – | – | – | – | – | · | ·
CC(C)CCN1C(=O)c2cccc3c(N)ccc(c23)C1=O | + | – | 658 | 14 | 71 | 96 | – | 143
CCc1ccc[n+](-c2[nH]c(=O)sc2/C=N/NC([S-])=Nc2ccccc2)c1 | 104.8 | – | 85.1 | – | 49.4 | 89.3 | – | 129.5 | Dye-only ctr=–
O=c1ccc2cc3c4c(c2o1)CCCN4CCC3 | 80 | – | 129 | – | 38 | – | – | 22
Cc1nnc(-n2ncc(C#N)c2N)c2nn(-c3cccc(Cl)c3)c(C)c12 | – | – | – | – | – | – | · | ·
CCOc1cccc(C2C(C(=O)c3ccc(C)o3)=C(O)C(=O)N2c2nccs2)c1 (stereo unspecified) | 98 | – | – | 15 | 24 | – | – | 118
COc1ccc(C2OC34CCCCC3C(C#N)(C#N)C2(C#N)C(=N)O4)cc1 (stereo unspecified) | 33.9 | – | – | – | 22.1 | – | – | 34.2 | Dye-only ctr=–
COc1ccc(N=Nc2nc3ccc(Br)cc3n2C)cc1 | + | – | 132.3 | 88.3 | 47.8 | 69.8 | – | 91.7
CCN(CC)C(=O)C1c2ccccc2Oc2ccccc21 | + | – | – | 14 | 39 | 77 | – | –
c1ccc2[nH]c3cc4ncnc4cc3nc2c1 | 153.4 | – | 57.9 | 26.4 | 35.0 | 74.7 | – | +
CCc1ccc[n+](-c2[nH]c(=O)sc2/C=N/N=C(\N)[O-])c1 | – | – | – | – | – | – | · | ·
CCOc1ccc2noc3c2c1C(=O)c1ccccc1-3 | + | – | + | 44 | 21 | – | – | +
Cn1c(=O)c(N)c2c3c(c(Br)ccc31)C(=O)c1ccccc1-2 | + | – | + | 42.7 | 31.3 | 124.3 | – | +
Cn1c(NC(=O)CCC2CCCCC2)cc(=O)n(C)c1=O | – | – | – | – | – | – | · | ·
O=C1c2ccccc2-c2onc3ccc(NCc4ccco4)c1c23 | 128 | – | 715 | 111 | 19 | – | – | 118
COc1ccc2ccccc2c1C(O)c1nccn1C (stereo unspecified) | 54.9 | – | 84.2 | 38.4 | 32.9 | – | – | 168.2
COc1ccc(CNC(=O)Nc2nc(C(N)Cc3ccc(C(F)(F)F)cc3)cs2)cc1 (stereo unspecified) | – | · | · | · | · | · | · | ·
COc1ccc(CC(=O)N2CCc3ccccc3C2)cc1 | – | – | – | – | – | – | · | ·
Cc1ncsc1C(=O)Nc1cccc(C(F)(F)F)c1 | – | – | – | – | – | – | · | ·
CN1CC=C2C(C#N)=C(N)C(C#N)(C#N)[C@H](c3ccoc3)[C@H]2C1 | 130.0 | – | 50.5 | 18.4 | 26.6 | – | – | 109.3
SMILES | E coli Lon inh | RTF Ca sens inh | RTF Ca sens act | LANA-H2B inh | Keap1 Nrf2 FP | LANA DNA inh | Keap1 Kelch bind | eLon confirm | others
Cc1cccc(N2C(=O)c3cccc4c(N)ccc(c34)C2=O)c1 | + | – | + | 61 | 75 | 135 | – | + | Dye-only ctr=–
COc1ccc(C=Nc2cccnc2N)cc1 | + | – | – | – | 23 | – | – | –
Cc1ccc(N2CN(S(=O)(=O)c3cccc([N+](=O)[O-])c3)c3nc4ccccc4nc32)cc1 | – | – | – | – | – | – | · | ·
Cc1oc2cc(O)ccc2c(=O)c1-c1nncn1-c1ccccc1 | 34.2 | – | – | – | 25.4 | – | – | 50.8 | Dye-only ctr=–
CC1(c2ccccc2)NC(=O)N(CC(=O)N(c2ccccc2)C2CCS(=O)(=O)C2)C1=O (stereo unspecified) | – | – | – | – | – | – | · | ·
Cc1cc(C(=O)OCC(=O)Nc2ccccc2C#N)c(C)o1 | – | – | – | · | – | – | · | ·
COc1cc(/C=C2\SC(=O)N(CCNC(=O)c3c(C)noc3C)C2=O)cc(OC)c1OC | – | – | – | – | – | – | · | ·
CCC1OC23CCCCC2C(C#N)(C(=N)O3)C1(C#N)C#N (stereo unspecified) | 28.4 | – | 35.1 | – | 27.5 | – | – | – | Dye-only ctr=–
CC(OC(=O)CN1C(=O)c2ccccc2C1=O)C(=O)N(C)c1ccccc1 (stereo unspecified) | – | – | – | – | – | – | · | ·
Nc1cccc(N2C(=O)c3cccc4c(N)ccc(c34)C2=O)c1 | + | – | 291 | 26 | 17 | 88 | – | +
O=C(COC(=O)c1ccccc1C(=O)N1CCN(c2ccccc2)CC1)Nc1ccccc1 | – | – | – | – | – | – | · | ·
CC1OC23CCCCC2C(C#N)(C(=N)O3)C1(C#N)C#N (stereo unspecified) | – | – | – | – | – | – | · | ·
O=C(O)CN1C(=O)/C(=C/c2ccc(N3CCCCC3)o2)SC1=S | – | – | – | – | – | – | · | ·
O=c1ccc(S(=O)(=O)N2CCCC2)cn1Cc1ccc(Cl)cc1Cl | – | – | – | · | – | – | · | ·
Cn1c(=O)c(NCCc2ccccc2)c2c3c(cccc31)C(=O)c1ccccc1-2 | + | – | + | 128.0 | 45.1 | 101.3 | – | –
O=C1c2ccccc2-c2onc3ccc(N4CCCC4)c1c23 | 160 | – | 396 | · | 16 | – | – | –
COc1ccccc1N1CCN(CCCCOc2ccc(C)cc2C)CC1 | – | – | – | – | – | – | · | ·
Nc1ccn(C2CCCCO2)c(=O)n1 (stereo unspecified) | – | – | – | · | – | – | · | ·
